From PubChem BioAssay (NCATS)
Inconclusive results are not listed. Activity calls are given as the source filed them. Calls follow the shape of the dose curve; as a rule, active = well fitted curve in the direction sought with a large enough effect; inconclusive = small, poorly fitted or top-dose-only effect, or another doubt; inactive = no such curve, though single readings can be large; an effect the other way counts as inactive or inconclusive.

Assays:
[1] = Cell Viability - LYMP2-001 (AID 921); also: series mostly up to about 92 µM; nearly all actives have a fitted effect of over 70% in size
In short: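 CellTiter-Glo luminescence (intracellular ATP) after 24 hr compound exposure at 37 C, 2500 lymphoblastoid cells/well in complete medium. AC50 fitted with standard Hill equation; tetraoctylammonium bromide positive control.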

[2] = MultiTox-Fluor Cytotoxicity Assay - LYMP1-001 - Dead Cells (AID 946)
In short: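 AC50 from Hill fit of concentration-response; data normalized to DMSO (basal) and 15 uM tetraoctylammonium bromide (100%). LYMP1-001 lymphoblastoid cells, 2500/well, 16 hr compound at 37 C; dead-cell protease fluorescence, Ex/Em 485/520.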

[3] = Cell Viability - LYMP1-002 - Assay at 16 hr (AID 948)
In short: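 LYMP1-002 human lymphoblastoid cells, 2500/well; 5 hr 37 C; cpd 16 hr 37 C; CellTiter-Glo 30 min RT; luminescence (ATP). Concentration-response, Hill-fit AC50. Pos ctrl tetraoctylammonium bromide.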

[4] = MultiTox-Fluor Cytotoxicity Assay - LYMP1-002 - Live Cells (AID 955);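 also: cells exposed to compound for 16 hours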
In short: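 In this qHTS viability format, lymphoblastoid cells (LYMP1-002, human) received compound for 16 hr at 37 C. Fluorogenic GF-AFC cleavage by viable cells was detected at 405/510 nm after 1 h at room temperature.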

[5] = MultiTox-Fluor Cytotoxicity Assay - LYMP1-003 - Dead Cells (AID 961); also: nearly all actives have a fitted effect of over 70% in size
In short: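 Human lymphoblastoid LYMP1-003 cells (2500/well) were treated with compounds for 16 hr at 37 C in complete medium. Dead-cell protease release was read by bis-AAF-R110 fluorescence (Ex/Em 485/520). AC50 came from Hill fits, normalized to DMSO and 15 uM tetraoctylammonium bromide.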

[6] = MultiTox-Fluor Cytotoxicity Assay - LYMP1-003 - Live Cells (AID 962);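 also: cells exposed to compound for 16 hours at 37 °C; cytotoxic hits lower the live-cell protease signal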
In short: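 Human lymphoblastoid line LYMP1-003 in complete culture medium, treated 16 hr with titrated compounds. Viable cells quantified via cell-permeant GF-AFC substrate fluorescence; AC50 derived by Hill fitting.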

[7] = Cell Viability - LYMP1-003 - Assay at 24 hr (AID 963)
In short: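 The lymphoblastoid line was treated with titrated compounds for 24 hours, and viable cell number estimated from luciferase-based ATP luminescence.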

[8] = Cell Viability - LYMP1-003 - Assay at 40 hr (AID 964); also: series mostly up to about 92 µM; nearly all actives have a fitted effect of over 60% in size
In short: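 Acute toxicity is scored as a concentration-dependent loss of intracellular ATP in LYMP1-003 cells (2500/well, complete medium) after 40 hr at 37 C, measured by CellTiter-Glo luminescence; AC50 values derive from standard Hill modelling.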

[9] = Cell Viability - LYMP2-003 (AID 965);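 also: cells exposed to compounds for 24 h before reading; nearly all actives have a fitted effect of over 50% in size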
In short: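 CellTiter-Glo luminescence (cellular ATP) after 24 h compound exposure at 37 C in complete medium; 2500 cells/well, 5 h settling beforehand. Concentration-response fitted to standard Hill equation for AC50. Tetraoctylammonium bromide served as positive control.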

[10] = Cell Viability - LYMP2-005 (AID 967); also: series mostly up to about 92 µM
In short: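 Steps: seed 2500 LYMP2-005 cells/well, incubate 5 h at 37 C, add compound, incubate 24 h at 37 C, add CellTiter-Glo, wait 30 min at RT, read luminescence. Concentration-response data fitted to Hill equation for AC50.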

[11] = Cell Viability - LYMP2-009 (AID 968); also: series mostly up to about 92 µM; nearly all actives have a fitted effect of over 55% in size
[12] = Cell Viability - LYMP2-011 (AID 969); also: nearly all actives have a fitted effect of over 60% in size
In short: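 Cells seeded at 2500 per well rest 5 hr before compound addition, then incubate 24 hr at 37 C. CellTiter-Glo reagent is added for 30 min at room temperature before luminescence detection.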

[13] = Cell Viability - LYMP2-013 (AID 970); also: series mostly up to about 92 µM; nearly all actives have a fitted effect of over 55% in size
In short: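 In complete culture medium, human lymphoblastoid cells were dosed for 24 hr at 37 C, with tetraoctylammonium bromide (6.4pM to 92 uM) as positive control. Viability reflects luciferase-based ATP signal; AC50 derived from concentration-response curves.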

[14] = Cell Viability - LYMP2-017 (AID 972); also: series mostly up to about 92 µM; nearly all actives have a fitted effect of over 55% in size
In short: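 In this qHTS format, lymphoblastoid cells in complete medium receive test compound for a day at 37 C before ATP content is quantified by luciferase luminescence. Reported AC50 figures come from standard Hill-equation curve fitting.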

[15] = Cell Viability - LYMP2-019 (AID 973); also: nearly all actives have a fitted effect of over 55% in size
In short: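 AC50 values come from Hill-equation modelling of qHTS concentration-response curves, where viability is measured as luciferase-based ATP luminescence in the lymphoblastoid line after 24 hr compound exposure in complete culture medium.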

[16] = Cell Viability - LYMP2-021 (AID 974)
In short: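 In qHTS format, compounds are tested against 2500 lymphoblastoid cells per well for 24 h; viable cell number is inferred from ATP-driven luciferase light, and Hill-equation fitting yields AC50 values.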

[17] = Cell Viability - LYMP2-023 (AID 975)
In short: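 In this qHTS, ATP-based luciferase luminescence (CellTiter-Glo) is quantified in human lymphoblastoid cells after 24 hr compound treatment at 37 C; tetraoctylammonium bromide serves as positive control. Concentration-response curves are Hill-fitted to give AC50.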

[18] = Cell Viability - LYMP2-002 (AID 977); also: series mostly up to about 92 µM
In short: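 Human lymphoblastoid cells (2500/well) in complete medium were preincubated 5 hr at 37 C, then exposed to compounds for 24 hr at 37 C. Intracellular ATP was read by CellTiter-Glo luminescence; AC50 came from Hill-equation concentration-response fits.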

[19] = Cell Viability - LYMP2-006 (AID 978); also: series mostly up to about 92 µM; nearly all actives have a fitted effect of over 60% in size
In short: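 qHTS, 1536-well; 2500 cells/well, 5 hr 37 C; cpd 24 hr 37 C; CellTiter-Glo 30 min RT; luminescence. Tetraoctylammonium bromide pos. ctrl. AC50 via Hill eqn.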

[20] = Cell Viability - LYMP2-007 (AID 979);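 also: cells exposed to compound for 24 h before reading; nearly all actives have a fitted effect of over 60% in size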
In short: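 Measured via luciferase-based ATP quantitation: lymphoblastoid cells, 24 hr compound exposure at 37 C, AC50 from Hill fits.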

Measured: Potency

C=C(C)C1CC=C(C)C(O)C1 (stereo not given)
inactive: all assays above

O=C(O)c1ccccc1
inactive: all assays above

CC1=C2[C@H](/C=C(\C)C(=O)O)CC[C@@H](C)[C@H]2CC1
inactive: all assays above

CCCCCCCCCCCCCC(=O)O
inactive: all assays above

C=CC(=C)CCC=C(C)C
inactive: all assays above

COc1cc(/C=C/c2ccccc2)oc(=O)c1
inactive: all assays above

COc1ccc(/C=C/c2cc(OC)cc(=O)o2)cc1
inactive: all assays above
